Test results reported in PubChem BioAssay AID1159580 (chemical genetic matrix, 2015).
Several values for one entry are separate records, joined by “and”; a condition that tells them apart may be missing. Equal entries are not always repeated. In all, about 5,500 compounds went through this assay and about 2,000 (36%) were called active. About 18% were inconclusive and are not listed. Rule as the data show it: active = normalized growth mostly below about 0.91 (no sharp cut-off); inconclusive = no clear call, values can overlap the other calls; inactive = mostly above about 0.92. Some of the results follow.

Test: chemical genetic growth profiling, strain panel (AID 1159580);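 also: tested at 20 µM; growth read once vehicle control cultures reached saturation at 30 °C; 1 = growth at the plate median or of vehicle wells; lower values mean less growth of the strain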
Details: growth OD

Measured: normalized growth

NNc1nncc2ccccc12
inactive: S. cerevisiae deletion strains, locus YJR066W, strain TOR1, stronger effect = lower value 0.919 | S. cerevisiae deletion strains, locus YJR075W, strain HOC1, stronger effect = lower value 0.996 | S. cerevisiae deletion strains, locus YKL009W, strain mrt4, stronger effect = lower value 0.96 | S. cerevisiae deletion strains, locus YKL068W, stronger effect = lower value 0.997 | S. cerevisiae deletion strains, locus YKL085W, strain MDH1 (second series), stronger effect = lower value 0.989 | S. cerevisiae deletion strains, locus YKL085W, strain MDH1, stronger effect = lower value 0.989 | S. cerevisiae deletion strains, locus YKL160W, strain elf1, stronger effect = lower value 0.995 | S. cerevisiae deletion strains, locus YKL190W, strain CNB1, stronger effect = lower value 1 | S. cerevisiae deletion strains, locus YKR001C, strain vps1, stronger effect = lower value 1 | S. cerevisiae deletion strains, locus YKR026C, strain gcn3, stronger effect = lower value 0.998 | S. cerevisiae deletion strains, locus YKR091W, strain srl3, stronger effect = lower value 0.997 | S. cerevisiae deletion strains, locus YLL001W, strain dnm1, stronger effect = lower value 0.979 | S. cerevisiae deletion strains, locus YLL026W, stronger effect = lower value 1 | S. cerevisiae deletion strains, locus YLL041C, strain sdh2, stronger effect = lower value 0.994 | S. cerevisiae deletion strains, locus YLR027C, strain aat2, stronger effect = lower value 1 | S. cerevisiae deletion strains, locus YLR039C, strain RIC1, stronger effect = lower value 0.989 | S. cerevisiae deletion strains, locus YLR058C, strain SHM2, stronger effect = lower value 1.01 | S. cerevisiae deletion strains, locus YLR102C, strain apc9, stronger effect = lower value 0.991 | S. cerevisiae deletion strains, locus YLR113W, strain HOG1, stronger effect = lower value 1.06 | S. cerevisiae deletion strains, locus YLR221C, strain rsa3, stronger effect = lower value 0.969 | S. cerevisiae deletion strains, locus YLR258W, strain gsy2, stronger effect = lower value 0.991 | S. cerevisiae deletion strains, locus YLR262C, strain YPT6 (second series), stronger effect = lower value 1 | S. cerevisiae deletion strains, locus YLR262C, strain YPT6, stronger effect = lower value 1.07 | S. cerevisiae deletion strains, locus YLR268W, strain sec22, stronger effect = lower value 0.954 | S. cerevisiae deletion strains, locus YLR320W, strain mms22, stronger effect = lower value 0.991 | S. cerevisiae deletion strains, locus YLR330W, strain CHS5, stronger effect = lower value 1.01 | S. cerevisiae deletion strains, locus YLR342W, strain FKS1 (second series), stronger effect = lower value 0.934 | S. cerevisiae deletion strains, locus YLR342W, strain FKS1, stronger effect = lower value 1.01 | S. cerevisiae deletion strains, locus YLR357W, strain rsc2, stronger effect = lower value 0.981 | S. cerevisiae deletion strains, locus YLR370C, strain arc18, stronger effect = lower value 0.977 | S. cerevisiae deletion strains, locus YLR371W, strain rom2, stronger effect = lower value 0.989 | S. cerevisiae deletion strains, locus YLR384C, strain iki3, stronger effect = lower value 0.985 | S. cerevisiae deletion strains, locus YLR418C, strain cdc73, stronger effect = lower value 0.96 | S. cerevisiae deletion strains, locus YML016C, strain PPZ1, stronger effect = lower value 0.995 | S. cerevisiae deletion strains, locus YML032C, strain rad52, stronger effect = lower value 0.985 | S. cerevisiae deletion strains, locus YML120C, strain ndi1, stronger effect = lower value 0.981 | S. cerevisiae deletion strains, locus YML124C, strain tub3, stronger effect = lower value 0.996 | S. cerevisiae deletion strains, locus YMR058W, strain fet3, stronger effect = lower value 0.996 | S. cerevisiae deletion strains, locus YMR078C, strain ctf18, stronger effect = lower value 0.993 | S. cerevisiae deletion strains, locus YMR125W, strain sto1, stronger effect = lower value 1.01 | S. cerevisiae deletion strains, locus YMR129W, stronger effect = lower value 0.996 | S. cerevisiae deletion strains, locus YMR205C, strain PFK2, stronger effect = lower value 0.998 | S. cerevisiae deletion strains, locus YMR223W, strain ubp8, stronger effect = lower value 0.975 | S. cerevisiae deletion strains, locus YMR231W, strain pep5, stronger effect = lower value 0.995 | S. cerevisiae deletion strains, locus YMR263W, strain SAP30, stronger effect = lower value 1 | S. cerevisiae deletion strains, locus YMR307W, strain GAS1, stronger effect = lower value 1.02 and 0.998 | S. cerevisiae deletion strains, locus YNL067W, strain RPL9B, stronger effect = lower value 1.01 | S. cerevisiae deletion strains, locus YNL071W, strain lat1, stronger effect = lower value 1.01 | S. cerevisiae deletion strains, locus YNL153C, strain GIM3, stronger effect = lower value 0.986 and 0.997 | S. cerevisiae deletion strains, locus YNL175C, strain NOP13, stronger effect = lower value 1.01 | S. cerevisiae deletion strains, locus YNL183C, strain NPR1, stronger effect = lower value 0.945 | S. cerevisiae deletion strains, locus YNL197C, strain WHI3, stronger effect = lower value 1.01 | S. cerevisiae deletion strains, locus YNL209W, strain ssb2, stronger effect = lower value 0.99 | S. cerevisiae deletion strains, locus YNL224C, strain SQS1, stronger effect = lower value 1.03 | S. cerevisiae deletion strains, locus YNL233W, strain BNI4, stronger effect = lower value 0.997 | S. cerevisiae deletion strains, locus YNL248C, strain rpa49, stronger effect = lower value 1.03 | S. cerevisiae deletion strains, locus YNL250W, strain rad50, stronger effect = lower value 0.988 | S. cerevisiae deletion strains, locus YNL271C, strain bni1, stronger effect = lower value 0.993 | S. cerevisiae deletion strains, locus YNL298W, strain CLA4, stronger effect = lower value 0.986 | S. cerevisiae deletion strains, locus YNL307C, strain MCK1, stronger effect = lower value 0.991 | S. cerevisiae deletion strains, locus YNL322C, strain KRE1 (second series), stronger effect = lower value 0.98 | S. cerevisiae deletion strains, locus YNR049C, strain mso1, stronger effect = lower value 0.999 | S. cerevisiae deletion strains, locus YNR052C, strain pop2, stronger effect = lower value 0.985 | S. cerevisiae deletion strains, locus YOL012C, strain htz1 1.31 | S. cerevisiae deletion strains, locus YOL147C, strain pex11, stronger effect = lower value 1 | S. cerevisiae deletion strains, locus YOR001W, strain rrp6, stronger effect = lower value 0.995 | S. cerevisiae deletion strains, locus YOR061W, strain CKA2, stronger effect = lower value 1.01 | S. cerevisiae deletion strains, locus YOR069W, strain VPS5, stronger effect = lower value 1 | S. cerevisiae deletion strains, locus YOR070C, strain gyp1, stronger effect = lower value 0.998 | S. cerevisiae deletion strains, locus YOR080W, strain dia2, stronger effect = lower value 0.997 | S. cerevisiae deletion strains, locus YOR083W, strain WHI5 (second series), stronger effect = lower value 1.03 | S. cerevisiae deletion strains, locus YOR083W, strain WHI5, stronger effect = lower value 1.01 | S. cerevisiae deletion strains, locus YOR106W, strain vam3, stronger effect = lower value 1 | S. cerevisiae deletion strains, locus YOR136W, strain idh2, stronger effect = lower value 0.988 | S. cerevisiae deletion strains, locus YOR144C, strain elg1, stronger effect = lower value 1 | S. cerevisiae deletion strains, locus YOR184W, strain ser1, stronger effect = lower value 0.958 | S. cerevisiae deletion strains, locus YOR231W, strain MKK1, stronger effect = lower value 1.02 | S. cerevisiae deletion strains, locus YOR265W, strain rbl2, stronger effect = lower value 0.989 | S. cerevisiae deletion strains, locus YOR270C, strain vph1, stronger effect = lower value 0.996 | S. cerevisiae deletion strains, locus YOR290C, strain snf2, stronger effect = lower value 0.942 | S. cerevisiae deletion strains, locus YOR316C, strain cot1, stronger effect = lower value 1 | S. cerevisiae deletion strains, locus YPL051W, strain arl3, stronger effect = lower value 1 | S. cerevisiae deletion strains, locus YPL055C, strain LGE1, stronger effect = lower value 1 | S. cerevisiae deletion strains, locus YPL078C, strain atp4, stronger effect = lower value 0.991 | S. cerevisiae deletion strains, locus YPL106C, strain sse1, stronger effect = lower value 0.941 | S. cerevisiae deletion strains, locus YPL240C, strain hsp82, stronger effect = lower value 0.987 | S. cerevisiae deletion strains, locus YPL241C, strain CIN2, stronger effect = lower value 0.998 | S. cerevisiae deletion strains, locus YPL256C, strain CLN2, stronger effect = lower value 1.04 | S. cerevisiae deletion strains, locus YPR119W, strain clb2, stronger effect = lower value 1 | S. cerevisiae deletion strains, locus YPR141C, strain kar3, stronger effect = lower value 1.01 | S. cerevisiae deletion strains, locus YPR163C, strain tif3, stronger effect = lower value 1.01 | S. cerevisiae deletion strains, locus YPR167C, strain met16, stronger effect = lower value 0.995 | S. cerevisiae deletion strains, strain wtn01, stronger effect = lower value 0.965 | S. cerevisiae strains, strain wild type, stronger effect = lower value 1.01
